Data reported in PubChem BioAssay AID489028 (Sanford-Burnham Center for Chemical Genomics, 2010).
Out of some 10,000 compounds screened, about 5,600 (56%) were called active. The set was probably picked from earlier hits. A selection follows. A number with no mark means an inactive call. No stated cut-off is given here; in the data, active means inhibition above about 40%; inactive means the rest.

Biological target: Protein Mdm4 (Homo sapiens) + E3 ubiquitin-protein ligase Mdm2 (Homo sapiens) (UniProt O15151+Q00987)
Assay: inhibition of human Mdm2/MdmX pairing – luminescence, single concentration, confirmation (AID 489028)
Details: Mdm2-MdmX binding, luminescent assay; at 8 µM; active compounds read high

Protein Mdm4 (Homo sapiens) + E3 ubiquitin-protein ligase Mdm2 (Homo sapiens), sequence (O15151 whole entry, looked up): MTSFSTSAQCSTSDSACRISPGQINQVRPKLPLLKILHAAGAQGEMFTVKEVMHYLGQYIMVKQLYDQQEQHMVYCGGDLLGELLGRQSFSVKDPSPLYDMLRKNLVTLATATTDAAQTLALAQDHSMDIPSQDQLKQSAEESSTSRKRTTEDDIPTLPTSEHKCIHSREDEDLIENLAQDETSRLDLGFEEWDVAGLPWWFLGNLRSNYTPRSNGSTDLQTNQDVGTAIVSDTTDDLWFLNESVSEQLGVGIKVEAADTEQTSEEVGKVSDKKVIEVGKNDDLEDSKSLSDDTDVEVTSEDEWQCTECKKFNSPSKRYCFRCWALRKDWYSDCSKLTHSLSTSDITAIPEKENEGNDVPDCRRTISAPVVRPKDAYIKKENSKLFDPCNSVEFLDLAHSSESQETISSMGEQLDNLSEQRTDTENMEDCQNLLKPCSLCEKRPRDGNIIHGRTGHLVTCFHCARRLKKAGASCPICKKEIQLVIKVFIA
Protein Mdm4 (Homo sapiens) + E3 ubiquitin-protein ligase Mdm2 (Homo sapiens), sequence (Q00987 whole entry, looked up): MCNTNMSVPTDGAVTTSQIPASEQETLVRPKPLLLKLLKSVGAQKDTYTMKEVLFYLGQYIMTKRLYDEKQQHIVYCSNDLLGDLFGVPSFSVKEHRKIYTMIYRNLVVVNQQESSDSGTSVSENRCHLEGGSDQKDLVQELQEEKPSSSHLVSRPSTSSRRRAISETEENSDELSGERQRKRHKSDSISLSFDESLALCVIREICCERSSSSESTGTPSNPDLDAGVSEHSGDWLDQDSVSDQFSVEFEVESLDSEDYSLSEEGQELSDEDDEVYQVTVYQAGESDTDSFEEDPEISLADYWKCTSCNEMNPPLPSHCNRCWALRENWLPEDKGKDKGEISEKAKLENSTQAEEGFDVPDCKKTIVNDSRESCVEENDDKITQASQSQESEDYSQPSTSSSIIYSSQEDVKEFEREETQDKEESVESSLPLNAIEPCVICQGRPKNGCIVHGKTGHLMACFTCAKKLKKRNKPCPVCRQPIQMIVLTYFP

SMILES	inhibition
CCc1nc(C)cn1S(=O)(=O)c1cc([N+](=O)[O-])ccc1Cl	50.9% (active)
O=C(NCCN1CCOCC1)c1ccc(/C=C2\Sc3ccccc3N(Cc3ccc(F)cc3)C2=O)cc1	11.8%
Cc1cc(C(=O)NC2CCCc3c2cnn3-c2cccc(C)c2C)c(C)o1 (stereo not drawn)	61.6% (active)
CC(=O)Nc1ccc(NC(=O)C(C)OC(=O)c2ccccc2C(=O)c2ccc(Cl)c([N+](=O)[O-])c2)cc1 (stereo not drawn)	84.5% (active)
COC(=O)c1sc(-c2ccc(C(C)(C)C)cc2)cc1NC(=O)/C=C/C(=O)O	52.6% (active)
Oc1c(Cl)cc(Cl)c(Cl)c1Cc1c(O)c(Cl)cc(Cl)c1Cl	90.5% (active)
Oc1c(Br)cccc1/C=N/Nc1c(F)c(F)c(F)c(F)c1F	58.2% (active)
CCN1C(=O)c2cccc3c(S(=O)(=O)Nc4ccccc4O)ccc1c23	39%
CN(c1ccc2nc3ccccc3c(=O)n2n1)C1CCCCC1	89.9% (active)
Cc1c(Cl)c([N+](=O)[O-])nn1Cc1ccc(C(=O)N/N=C\c2cc(Cl)ccc2O)o1	75% (active)
CC12CCC(C(=O)N(NC(=O)c3ccccc3O)C1=O)C2(C)C (stereo not drawn)	11.2%
O=C(Nc1ccc(-c2csc(Nc3cccc(C(F)(F)F)c3)n2)cc1)c1cccc(C(F)(F)F)c1	-10.4%
O=C(c1ccc(Cl)cc1)N1N=C(c2ccccn2)CC1(O)C(F)(F)F (stereo not drawn)	15.9%
Cc1nc(N2CCN(c3ccccn3)CC2)c2c(C)c(C(=O)Nc3ccc(F)c(Cl)c3)sc2n1	34.2%
CCOc1cc2[nH]c(=S)n(Cc3ccc(C(=O)N4CCN(C)CC4)cc3)c(=O)c2cc1OCC	-2.8%
CCCCN1C(=O)/C(=C/C=C2/C=Cc3ccccc3N2CC)SC1=S	22.4%
O=C(CSc1nc2ccccc2c(=O)[nH]1)Nc1nc(-c2ccc(Br)cc2)cs1	47.8% (active)
COc1ccc(C2CC(c3cccs3)=NN2c2nc(C)c(C(C)=O)s2)cc1OC (stereo not drawn)	25.1%
COc1ccc(CNc2nc(NCc3ccc(OC)cc3)c3ncn(C4CCCC4)c3n2)cc1	45.4% (active)
CCCCNC(=O)C(C)N(CCN(C)C)C(=O)CCCN1C(=O)NC(c2ccc(Cl)cc2)C(C(=O)OCc2ccccc2)=C1C (stereo not drawn)	15.1%
Cc1cc(NC(=O)/C=C/C(=O)N(c2ccccc2C)C(C(=O)NC2CCCC2)c2ccc(F)cc2)no1 (stereo not drawn)	70% (active)
CCOC(=O)c1c(-c2ccc(C)cc2C)csc1NC(=O)CSc1nnnn1C	51% (active)
CC1(C)CCSC(/C=C/c2ccccc2)=N1	68% (active)
COC(=O)CCNc1ccc2c(c1)OCCO2	50.1% (active)
CCCCCCSc1ccc([C@@H]2[C@@H]3C(=O)N(CC)C(=O)[C@@H]3[C@]3(C(=O)OC)CCCCN23)cc1OC	21.6%
COc1ccccc1C(=O)NC(=S)NC12CC3CC(CC(C3)C1)C2	21.8%
O=C(CN1C(=O)c2ccccc2S1(=O)=O)N1CCc2ccccc21	53% (active)
CC1=C/C(=N\OS(=O)(=O)c2ccccc2)C=CC1=O	45.8% (active)
